The nature of assay [1]: resazurin metabolic signal in HepG2 cells – cell-based, resazurin fluorescence, 24 h, PK04 Diversity Set, profiling panel (AID 1172). Further: test concentration not given here. Conditions: HepG2 viability, higher = more signal. For orientation: Resazurin is reduced to fluorescent resorufin, in cell work by metabolically active cells.
A short description of assay [2]: budding yeast growth changes without added modifier – OD600, strain BY4716, 24 h, basal condition, primary screen (AID 1173). The conditions noted are these: S. cerevisiae BY4716 growth, OD600, 24 h; higher = more signal, called active from +8 up or from −8 down.
Assay [3] is described as follows: viability profiling in MM1S myeloma cells – cell-based, resazurin fluorescence, basal, 24 h, PK04 Diversity Set, profiling panel (AID 1174).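 Further: MM1S multiple myeloma cell line; test concentration not given here.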 Conditions: higher = more signal, called active from +8 up or from −8 down.
Assay [4] concerns the target Dihydroorotate dehydrogenase (quinone), mitochondrial (Plasmodium falciparum (isolate 3D7)) (UniProt Q08210). In words: inhibition of P. falciparum DHODH – biochemical, C-terminal His tag, absorbance 600 nm, primary screen (AID 1175).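 Further: recombinant parasite enzyme with a five histidine tag at its C terminus; test concentration not given here.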 The conditions noted are these: PfDHODH enzyme, DCIP absorbance 600 nm; higher = more signal, called active from +8 up or from −8 down.
A short description of assay [5]: inhibition of PAO1 biofilm formation – strain PAO1, LB-PBS medium, absorbance 600 nm, primary screen (AID 1176). Further: test concentration not given here. Conditions: P. aeruginosa PAO1 growth/biofilm, A600, 12 h; higher = more signal.
Assay [6] is described as follows: growth modulation of vineyard yeast isolate – strain RM11-1a, OD600, basal, 24 h, primary screen (AID 1177).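 Further: cultures grown under basal conditions with no added stressor; test concentration not given here.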 The conditions noted are these: S. cerevisiae RM11-1a growth, OD600, 24 h; higher = more signal, called active from +8 up or from −8 down.
A short description of assay [7]: growth of efflux-deficient E. coli DRC39 – strain DRC39, OD650, 24 h, E. coli filamentation inducers, primary screen (AID 1178).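 Further: growth measured as culture turbidity by optical density at 650 nm; test concentration not given here.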 Conditions: E. coli DRC39 acrAB, higher = more signal, called active from +8 up or from −8 down.
Assay [8] can be described thus: growth of efflux-deficient E. coli DRC39 – strain DRC39, OD650, 48 h, E. coli filamentation inducers, primary screen (AID 1179).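 Further: screen aims at cell division blockers that make cells filament.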 Conditions: E. coli DRC39 delta-acrAB growth, higher = more signal, called active from +8 up or from −8 down.
Assay [9] can be described thus: viability profiling in RPMI8226 myeloma cells – cell-based, resazurin fluorescence, basal, 24 h, PK04 Diversity Set, profiling panel (AID 1180).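 Further: RPMI8826 multiple myeloma cell line at 5000 cells per well; test concentration not given here.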 The conditions noted are these: higher = more signal.
In assay [10] the target is E3 ubiquitin-protein ligase XIAP (Homo sapiens) (UniProt P98170). In words: small molecules binding XIAP protein – biophysical, small-molecule microarray, fluorescence 635 nm, primary screen (AID 1181).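 Further: score merges 667 nm emission and signal to noise over triplicate slides.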 Conditions: higher = more signal.

Calls of active or inactive are those of the source. Unless noted, how the calls were made is not given here.

Chain of Dihydroorotate dehydrogenase (quinone), mitochondrial (Plasmodium falciparum (isolate 3D7)) (Q08210 whole entry, looked up): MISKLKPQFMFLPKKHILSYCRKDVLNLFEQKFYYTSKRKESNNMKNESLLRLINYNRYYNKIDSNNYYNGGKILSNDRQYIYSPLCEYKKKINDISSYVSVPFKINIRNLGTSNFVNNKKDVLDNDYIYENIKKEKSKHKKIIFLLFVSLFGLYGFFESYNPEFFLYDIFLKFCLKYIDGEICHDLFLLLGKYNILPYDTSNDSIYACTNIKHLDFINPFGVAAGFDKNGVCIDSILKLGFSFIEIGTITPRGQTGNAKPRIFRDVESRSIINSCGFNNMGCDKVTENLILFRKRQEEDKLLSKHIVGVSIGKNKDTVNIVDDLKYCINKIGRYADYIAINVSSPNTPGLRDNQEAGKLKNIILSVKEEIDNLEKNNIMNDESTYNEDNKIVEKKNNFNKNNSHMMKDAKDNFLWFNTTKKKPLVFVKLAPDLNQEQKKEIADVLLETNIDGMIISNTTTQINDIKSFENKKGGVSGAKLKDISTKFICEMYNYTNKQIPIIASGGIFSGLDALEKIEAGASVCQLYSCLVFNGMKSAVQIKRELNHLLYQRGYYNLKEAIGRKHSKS
Chain of E3 ubiquitin-protein ligase XIAP (Homo sapiens) (P98170 whole entry, looked up): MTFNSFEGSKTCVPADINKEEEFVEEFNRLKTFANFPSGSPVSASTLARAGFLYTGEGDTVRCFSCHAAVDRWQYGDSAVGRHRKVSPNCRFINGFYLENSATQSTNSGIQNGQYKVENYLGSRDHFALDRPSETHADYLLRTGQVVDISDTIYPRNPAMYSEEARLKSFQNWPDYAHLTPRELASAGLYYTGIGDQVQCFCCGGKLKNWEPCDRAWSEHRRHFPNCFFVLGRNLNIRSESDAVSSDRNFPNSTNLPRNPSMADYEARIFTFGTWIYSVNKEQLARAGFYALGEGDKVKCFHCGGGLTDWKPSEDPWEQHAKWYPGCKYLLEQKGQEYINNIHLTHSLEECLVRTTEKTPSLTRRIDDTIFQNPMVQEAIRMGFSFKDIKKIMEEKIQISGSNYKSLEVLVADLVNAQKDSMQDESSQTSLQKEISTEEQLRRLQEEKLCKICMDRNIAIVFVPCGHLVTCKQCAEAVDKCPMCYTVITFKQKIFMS

With `Cc1ccc(S(=O)(=O)N[C@@H]2COC(=O)CC=C[C@@H](C)[C@H](NS(=O)(=O)c3ccc(C)cc3)COC(=O)[C@H](C)NC(=O)CC=C[C@H]2C)cc1`, the z-score is -0.286 in assay [1]; -0.547 (inactive) in [2]; 0.341 (inactive) in assay [3]; -0.143 (inactive) in [5]; -0.188 (inactive) in assay [6]; 0.983 (inactive) in assay [7]. In addition, the z-score in assay [8] was 0.0462 (inactive); in assay [9] it was -0.24. In addition, the composite z-score in [4] is 0.576 (inactive); in assay [10], -0.227.

Regarding `CCOC(=O)[C@H](CC(C)C)NC(=O)CCC1CC(OC(=O)NCc2ccc3c(c2)OCO3)CC2(CCCC(COC(=O)NCc3ccccc3)O2)O1` (stereo not given in full), the z-score in [1] was 1.32; in [2], 0.918 (inactive); in assay [3], 0.624 (inactive); in assay [5], -0.282 (inactive); in assay [6] it was 1.26 (inactive); in [7] it was 0.533 (inactive). Besides, the z-score was -0.0559 (inactive) in [8] and 0.836 in assay [9]. The composite z-score in assay [4] is -0.047 (inactive); in assay [10] it was 0.0727.

As to `Cc1cc(C)c(-c2cc([C@H](C)ON=C[C@@H](C)[C@H](OCc3ccccc3)C(C)C)on2)c(C)c1`, the z-score in assay [1] was -0.811; in assay [2], 0.462 (inactive); in assay [3], -0.258 (inactive); in assay [5], -0.23 (inactive); in assay [6], 0.255 (inactive); in [7] it was 0.262 (inactive). Moreover, the figures for the z-score in assay [8] and in [9] were 0.336 (inactive) and -0.522, respectively. For the same compound, the composite z-score in assay [4] was -0.382 (inactive); in assay [10] it was 0.02.

As to `CO[C@H]1C[C@@H]2C[C@H](O)CC(CC(=O)O[C@@H](C=CCC(C)C)C[C@@H]3CC[C@H](C)[C@@H](C1)O3)O2`, the z-score in assay [1] was -0.37; in [2], -1.47 (inactive); in assay [3] it was -0.0942 (inactive); in assay [5] it was -0.139 (inactive); in [6], -1.65 (inactive); in [7], -0.033 (inactive). For the same compound, the z-score in assay [8] was -0.394 (inactive); in assay [9], -0.384. Also, the composite z-score was -0.928 (inactive) in [4] and 0.0256 in [10].

Regarding `C[C@@H]1CC[C@@H](C(=O)O)N[C@H]1c1cccc(N2CCOCC2)c1`, the z-score was 0.764 in [1]; -1.62 (inactive) in assay [2]; 0.7 (inactive) in [3]; 0.143 (inactive) in assay [5]; -0.206 (inactive) in assay [6]; 1.32 (inactive) in [7]. Moreover, the z-score is 1.13 (inactive) in assay [8] and 0.198 in [9]. Besides, the composite z-score in assay [4] was 0.18 (inactive); in assay [10], 0.13.

On to `CO[C@@H](C(C)C)[C@@H](C)C1OC(=O)CC1O` (stereo not given in full), for which the z-score in assay [1] was -0.544; in assay [2], -0.139 (inactive); in assay [3] it was -0.766 (inactive); in assay [5] it was -0.139 (inactive); in assay [6], -0.622 (inactive); in assay [7], 0.284 (inactive). The results for the z-score in assay [8] and in assay [9] were 0.468 (inactive) and -1.17, respectively. For the same compound, the composite z-score in [4] is -0.531 (inactive); in [10], -0.0391.

Turning to `COCOc1ccc(Br)cc1C(=O)C=Cc1ccc2c(c1)OCO2`, the z-score is -2.37 in [1]; -3.33 (inactive) in assay [2]; -3.86 (inactive) in [3]; 1.01 (inactive) in [5]; 0.616 (inactive) in [6]; 0.725 (inactive) in assay [7]. For the same compound, the z-score in [8] is 0.253 (inactive); in assay [9], -3.36. Also, the composite z-score in assay [4] is -1.1 (inactive); in [10] it was -0.0076.

With `COc1ccc(O[C@H]2C=C[C@@H](c3ccccc3)O[C@@H]2CON=C2c3cc(OC)ccc3O[C@H](c3cccc(OC)c3)[C@H]2O)cc1`, the z-score in assay [1] was -0.568; in [2], 0.311 (inactive); in assay [3] it was -0.89 (inactive); in [5], 1.53 (inactive); in [6] it was 0.041 (inactive); in assay [7], 0.779 (inactive). Besides, the z-score is -0.824 (inactive) in [8] and -0.387 in assay [9]. In addition, the composite z-score is 0.586 (inactive) in assay [4] and -0.206 in assay [10].

For `CC(C)=CCCC(C)=CCON=C1C[C@@H](O)[C@@H](O)[C@@H]2[C@@H]3C(=O)N(c4cccc(Oc5ccccc5)c4)C(=O)[C@@H]3CC[C@H]12`, the z-score was 1.05 in assay [1]; 0.681 (inactive) in assay [2]; 0.674 (inactive) in assay [3]; -0.0849 (inactive) in [5]; 0.668 (inactive) in [6]; 0.599 (inactive) in assay [7]. In addition, the z-score in assay [8] is 0.15 (inactive); in [9], 0.157. The composite z-score in assay [4] was -0.141 (inactive); in assay [10], -0.102.

Regarding `CCCC[C@H]1CN2[C@@H](CC[C@@H](C)[C@@H]2c2ccc(Br)cc2)C(=O)O1`, the z-score in [1] is 0.314; in assay [2], -2.36 (inactive); in [3], 1.05 (inactive); in [5], -0.515 (inactive); in assay [6] it was 0.0621 (inactive); in assay [7], -0.959 (inactive). Moreover, the z-score was -0.985 (inactive) in assay [8] and 0.919 in assay [9]. Moreover, the figures for the composite z-score in assay [4] and in assay [10] were -0.355 (inactive) and 0.127, respectively.

Take `CCOC(=O)[C@H](Cc1ccccc1)NC(=O)CCC1CC(OC(=O)NCCc2ccc(F)cc2)CC2(CCCC(COC(=O)NCCOc3ccccc3)O2)O1` (stereo not given in full): the z-score in [1] is 0.121; in [2] it was -0.245 (inactive); in assay [3] it was -0.02 (inactive); in assay [5] it was 0.651 (inactive); in [6], 0.408 (inactive); in assay [7] it was 0.417 (inactive). Also, the z-score was 0.343 (inactive) in assay [8] and 0.194 in assay [9]. Further, the composite z-score was -0.189 (inactive) in assay [4] and -0.0166 in assay [10].

On to `COc1ccc(COC(=O)NN=C2C[C@@H](O)[C@@H](O)[C@@H]3[C@@H]4C(=O)N(c5cccc(Oc6ccccc6)c5)C(=O)[C@@H]4CC[C@H]23)cc1`, for which the z-score was 0.609 in [1]; -1.08 (inactive) in assay [2]; -0.341 (inactive) in assay [3]; -0.872 (inactive) in assay [5]; -1.02 (inactive) in assay [6]; 0.829 (inactive) in assay [7]. Also, the z-score is 0.751 (inactive) in assay [8] and 0.487 in [9]. In addition, the results for the composite z-score in [4] and in assay [10] were -2.56 (inactive) and 0.274, respectively.

Turning to `CCOC(=O)[C@H](CC(C)C)NC(=O)CCC1CC(OC(=O)NCCc2ccc(F)cc2)CC2(CCCC(COC(=O)NCCOC)O2)O1` (stereo not given in full), the z-score is 0.0369 in assay [1]; 1.02 (inactive) in assay [2]; 0.581 (inactive) in [3]; 0.283 (inactive) in assay [5]; 0.963 (inactive) in [6]; 0.0415 (inactive) in [7]. The z-score in assay [8] was -0.489 (inactive); in assay [9], 0.464. Moreover, the composite z-score in assay [4] was 0.753 (inactive); in assay [10] it was -0.18.

The values are drawn from PubChem BioAssay.
